# Compound activity: PubChem, Broad Institute
# Wnt act: Wnt/beta-catenin pathway activators, primary screen, cell-based, plate reader, single point; Wnt/beta-catenin reporter cell assay, activator; activation, % at 9.35 µM; actives 1.2% (n = 300,000); in the data active = activation above about 30%, passing the limit was not always enough;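 also: 0% = neutral control wells and 100% = positive control wells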
# LMP1 NFkB inh: EBV LMP1-driven NF-kappaB luciferase reporter inhibitors, primary screen, cell-based, luminescence, single point; LMP1-induced NF-kappaB luciferase reporter cells; inhibition, % at 12.5 µM; actives 0.69% (n = 350,000); AID 504558, 2011; in the data active = inhibition above about 41%;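 also: 0% = neutral control wells and 100% = reference inhibitor control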
# esBAF inh: Bmi1 luciferase reporter increase in mESCs, primary screen, esBAF inhibitor project, mouse ES cells, Bmi1 luciferase knock-in, single point. 24 h; 100% = twice the neutral-well signal. reporter increase, % at 12.5 µM. actives 2% (n = 350,000). AID 602393, 2012; in the data active = activation above about 40%;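 also: 0% = median of the plate's neutral control wells and 100% = double that signal; a rise in the Bmi1 reporter signal indicates esBAF inhibition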
# C2C12 statin: suppressors of statin myotoxicity in C2C12 myotubes, primary screen, cell-based, single point, plate reader; C2C12 myotubes + simvastatin, ATP luminescence, 48 h; scaled: DMSO 0, geranylgeraniol control 100; rescue of ATP level, % at 7.49 µM; actives 0.78% (n = 330,000);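 active = mean ATP rescue above about 67%, or every replicate alone reaching that limit, limit read from the data, passing the limit was not always enough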;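 also: myotubes were challenged with 10 µM simvastatin during compound exposure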
# MITF TRPM1 inh: inhibitors of MITF-dependent TRPM1 promoter reporter, primary screen, cell-based, SK-MEL-5, single point, luciferase. SK-MEL-5 TRPM1 promoter luciferase, 24 h. inhibition, % at 12.5 µM. actives 0.83% (n = 330,000). AID 488899, 2010;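 active = mean inhibition across replicates of 60% or more, whatever share of single replicates reaches that level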
# MITF TRPM1 HTS: activators of MITF-driven TRPM1 promoter reporter, primary screen, cell-based, SK-MEL-5, luciferase, single point. AID 588334, 2011. actives 0.75% (n = 300,000). activation, % at 12.5 µM. SK-MEL-5 TRPM1-promoter luciferase, 24 h; % of positive control, neutral wells = 0;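 active = mean activation of at least 80% with every replicate also reaching 80%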;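 also: 0% = neutral control wells and 100% = parthenolide positive control wells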
# An asterisk follows results filed as active; ? = inconclusive; . = no result given. A selection: hits, their analogues and other compounds. The true share with any hit is near 4%.
SMILES,Wnt act,LMP1 NFkB inh,esBAF inh,C2C12 statin,MITF TRPM1 inh,MITF TRPM1 HTS
N/C(=N\c1nc2ccccc2o1)NC(=O)c1ccc(F)cc1,0,-40,22,83*,-45,53
FC(F)Oc1ccc(NC(=S)NC23CC4CC(CC(C4)C2)C3)cc1,-1,-10,50*,-14,-4,4
O=C(c1ccc(N2CCC3(CC2)OCCO3)c([N+](=O)[O-])c1)N1CCOCC1,0,-7,11,1,-15,17
CC(=O)NC[C@H]1[C@H](c2ccc(-c3cccnc3)cc2)[C@H](CO)N1C(=O)C1CC1,.,.,1,15,.,.
CCOCCCN1CN(S(=O)(=O)c2ccc(Cl)cc2)c2nc3ccccc3nc21,.,-6,28,133*,-17,18
C/C(=N\NC(=O)c1ccco1)c1ccc(-c2ccccc2)cc1,26,-17,59*,12,-79,76
COc1ccc2nc(N3C(=O)CNC3=S)sc2c1,54*,4,.,.,-10,.
CCCOC1CCCN(C(=O)c2cc(COc3ccc(F)c(F)c3)on2)C1 (stereo not given),21,-21,47*,3,-90,90*
Cc1cc(NC(=O)c2ccc(Cl)cc2)no1,27,-3,24,0,-104,106*
Cc1cccc(OCC(O)CNC(=O)c2ccccc2C(=O)O)c1 (stereo not given),.,3,1,0,-13,16
C[C@@H]1CN([C@H](C)CO)C(=O)Cc2cc(NC(=O)Nc3cccc4ccccc34)ccc2O[C@@H]1CN(C)C,.,.,-4,-9,.,.
Fc1ccc2cc(CCO[C@H]3CCCCO3)ncc2c1,32*,15,-29,-5,-42,40
CSc1ccccc1OCc1cc(C(=O)NC(C)CCn2cccn2)no1 (stereo not given),-1,-3,.,.,-5,6
COc1ccccc1CN(C)C(=O)CN1C(=O)c2ccccc2C1=O,2,-1,3,15,11,-6
O=C(Nc1cccnc1)c1cn(-c2ccccc2)nc1-c1cccs1,29,-7,58*,9,-56,59
Cc1ccc2cc(CN(CC3CCCO3)S(=O)(=O)c3ccccc3)c3nnnn3c2c1 (stereo not given),1,-6,8,-56,-6,2
O=C(NC(=S)Nc1ccc(N2CCOCC2)cc1)c1cccc(Cl)c1,-1,-4,.,.,-17,18
O=C(NCc1cccnc1)c1ccc(-c2ccc(F)c(F)c2)c2ccoc12,-3,.,-20,-11,.,.
COc1ccc(S(=O)(=O)N(C)C[C@@H]2OCCCC[C@@H](C)Oc3ccc(NS(=O)(=O)c4ccccc4)cc3C(=O)N([C@H](C)CO)C[C@@H]2C)cc1,.,.,-5,.,.,.
COc1ccccc1N1CCN(/N=C/C(Cl)=C/c2ccccc2)CC1,45*,-10,.,.,-39,.
O=C1NC(c2cccc(OCc3ccccc3)c2)Nc2ccccc21 (stereo not given),-9,61*,.,.,26,.
CCS(=O)(=O)N1CCN(S(=O)(=O)c2ccc(Cl)s2)CC1,-3,8,.,.,8,-9
Cc1ccc(N/C=C/C(=O)c2cccs2)cc1C,4,-2,.,.,-1,3
CC(C)c1ccc(NC(=O)c2n[nH]c(=O)c3ccccc23)cc1,9,-15,60*,-13,-36,39
COc1ccc(/C=C2\SC(=O)N(CCC(=O)Nc3ccccc3)C2=O)cc1OC,.,-1,.,.,11,-5
SMILES,Wnt act,LMP1 NFkB inh,esBAF inh,C2C12 statin,MITF TRPM1 inh,MITF TRPM1 HTS
CCCSc1ccc(C(=O)Nc2ccc(F)cc2F)cn1,8,-10,46*,-13,-82,?
CCSc1ccc(NC(=O)c2cccnc2)cc1,37*,-5,37,.,-45,.
CCOc1cc(CNCc2cccs2)cc(Br)c1OC,-2,0,1,97*,1,1
C[C@H]1C(=O)N(C)CCN1Cc1cn(C)nc1-c1ccc(Oc2ccccc2)cc1,1,5,-5,1,14,-15
COc1ccccc1C(=O)COC(=O)C1(C)CC1(Cl)Cl (stereo not given),-3,-9,60*,-3,-59,61
O=C1CCC([N+](=O)[O-])C(c2cc(Br)ccc2F)N1 (stereo not given),0,-2,2,1,2,-2
Cn1c(-c2ccc(F)c(F)c2)cc2onc(-c3ccccc3)c2c1=O,64*,-38,39,-33,-109,116*
